The panel holds about 79,000 compounds, 15% with a hit somewhere; the sample as a whole holds those more often. The source made the active and inactive calls. Rule as the data show it: active = growth inhibition above about 70%; inactive = the rest.
Assays:
[1] = NCI Yeast Anticancer Drug Screen. Data for the rad50 strain (AID 155);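 also: 0% = growth of vehicle-only cultures of the same strain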; details: S. cerevisiae rad50 strain growth inhibition, active compounds read high
Summary of the method: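 Readout: growth inhibition relative to vehicle-treated cultures. Compound exposure was carried out in a genetically defined yeast strain deficient in DNA damage repair.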

[2] = NCI Yeast Anticancer Drug Screen. Data for the mec2-1 strain (AID 157); details: S. cerevisiae mec2-1 strain, active compounds read high
Summary of the method: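 Test agents were screened against the mec2-1 yeast strain, with defined DNA repair or cell cycle alteration. Growth was scored as inhibition against vehicle-only controls.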

[3] = NCI Yeast Anticancer Drug Screen. Data for the sgs1 mgt1 strain (AID 161);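 also: 0% = growth of cultures given vehicle only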; details: S. cerevisiae sgs1 mgt1 strain, active compounds read high
Summary of the method: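 Read-out: growth inhibition vs vehicle controls. Cells: mutant yeast strain deficient in DNA damage repair.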

[4] = NCI Yeast Anticancer Drug Screen. Data for the cln2 rad14 strain (AID 165);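 also: 0% = growth equal to vehicle treated cultures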; details: S. cerevisiae cln2 rad14 strain, active compounds read high
Summary of the method: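 Growth of compound-exposed yeast (cln2 rad14 genotype) measured and expressed as inhibition relative to vehicle.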

[5] = NCI Yeast Anticancer Drug Screen. Data for the bub3 strain (AID 167); details: S. cerevisiae bub3 mutant strain, active compounds read high
Summary of the method: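 Readout: yeast growth inhibition, expressed relative to vehicle-only wells. The test organism is a mutant strain from a panel with lesions in DNA repair or checkpoint genes.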

[6] = NCI Yeast Anticancer Drug Screen. Data for the mlh1 rad18 strain (AID 175); details: S. cerevisiae mlh1 rad18 strain growth inhibition, active compounds read high
Summary of the method: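 In this whole-cell yeast screen, a strain with altered DNA damage repair is challenged with compound, and its growth is measured against matched vehicle-treated controls.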

[7] = at 5.0 µM (retest, dose inferred, filed as 0.5)
[8] = at 50.0 µM (retest, dose inferred, filed as 5.0)

Measured: growth inhibition

C=Cc1cc(O)cc2c1-c1ccc(O)c(C)c1CC2
inactive: [1]; [7] 10% | [2]; [7] -22% | [3]; [7] -1% | [4]; [7] -3% | [5]; [7] 10% | [6]; [7] -5%
active: [1]; [8] 99% | [1]; at 50.0 µM 99.7% | [2]; [8] 100% | [2]; at 50.0 µM 99.8% | [3]; [8] 99% | [3]; at 50.0 µM 99.8% | [4]; [8] 99% | [4]; at 50.0 µM 99.6% | [5]; [8] 99% | [5]; at 50.0 µM 99.5% | [6]; [8] 99% | [6]; at 50.0 µM 99.7%

COc1c(Br)c(=O)n(C)c(=O)n1C
active: [1]; [8] 99% | [1]; at 50.0 µM 89% | [2]; [8] 99% | [2]; at 50.0 µM 87.8% | [3]; [8] 98% | [3]; at 50.0 µM 91.2% | [4]; [8] 99% | [4]; at 50.0 µM 88.3% | [5]; [8] 99% | [5]; at 50.0 µM 89.2% | [6]; [8] 99% | [6]; at 50.0 µM 89%
inactive: [1]; [7] -11% | [2]; [7] -10% | [3]; [7] -29% | [4]; [7] -4% | [5]; [7] -26% | [6]; [7] -11%

CCN(CC)CCC(=O)NC1c2ccc(Cl)cc2Oc2c(C)cccc21 (configuration not stated)
inactive: [1]; [7] -23% | [1]; [8] 21% | [1]; at 50.0 µM 54.6% | [2]; [7] -1% | [2]; [8] -7% | [2]; at 50.0 µM -14.2% | [3]; [7] 2% | [3]; [8] 19% | [3]; at 50.0 µM 40.6% | [4]; [7] 18% | [4]; [8] 51% | [4]; at 50.0 µM 15.2% | [5]; [7] 3% | [5]; [8] 7% | [5]; at 50.0 µM -30.5% | [6]; [7] 8% | [6]; [8] 44% | [6]; at 50.0 µM 17.6%

CC1=CCCc2c1cc1ccc3cccc4ccc2c1c34
active: [2]; at 50.0 µM 79.7% | [3]; at 50.0 µM 94.2% | [5]; at 50.0 µM 91.2% | [6]; at 50.0 µM 89.8%
inactive: [1]; [7] 8% | [1]; [8] -6% | [1]; at 50.0 µM 49.5% | [2]; [7] -7% | [2]; [8] -8% | [3]; [7] -4% | [3]; [8] 16% | [4]; [7] -2% | [4]; [8] -8% | [4]; at 50.0 µM 28.1% | [5]; [7] -5% | [5]; [8] -10% | [6]; [7] -11% | [6]; [8] -6%

CC1(c2ccc(O)cc2)CC(C)(c2ccc(O)cc2)C1 (configuration not stated)
inactive: [2]; [7] 32% | [3]; [7] 67% | [4]; [7] 41%
active: [1]; [7] 81% | [1]; [8] 93% | [1]; at 50.0 µM 94.8% | [2]; [8] 82% | [2]; at 50.0 µM 93.2% | [3]; [8] 91% | [3]; at 50.0 µM 91.9% | [4]; [8] 87% | [4]; at 50.0 µM 94.2% | [5]; [7] 87% | [5]; [8] 91% | [5]; at 50.0 µM 95.2% | [6]; [7] 86% | [6]; [8] 89% | [6]; at 50.0 µM 92.8%

CC1SC2(C(=O)Nc3ccc(Br)cc32)N(c2ccc(Cl)cc2)C1=O (configuration not stated)
inactive: [1]; [7] 13% | [1]; at 50.0 µM 50.4% | [2]; [7] 2% | [3]; [7] -2% | [3]; at 50.0 µM 56.1% | [4]; [7] -3% | [5]; [7] 15% | [6]; [7] 10% | [6]; at 50.0 µM -8.55%
active: [1]; [8] 99% | [2]; [8] 99% | [2]; at 50.0 µM 99.5% | [3]; [8] 98% | [4]; [8] 95% | [4]; at 50.0 µM 90.8% | [5]; [8] 99% | [5]; at 50.0 µM 96.9% | [6]; [8] 99%

C#CCCOC(=O)CC1=C(C)/C(=C/c2ccc(S(C)=O)cc2)c2ccc(F)cc21 (configuration not stated)
inactive: [1]; [7] 23% | [2]; [7] 18% | [3]; [7] 65% | [4]; [7] 43% | [4]; [8] 41% | [5]; [7] 51% | [6]; [7] 21%
active: [1]; [8] 88% | [1]; at 50.0 µM 84.3% | [2]; [8] 84% | [2]; at 50.0 µM 90.2% | [3]; [8] 73% | [3]; at 50.0 µM 88% | [4]; at 50.0 µM 85.2% | [5]; [8] 85% | [5]; at 50.0 µM 86.4% | [6]; [8] 83% | [6]; at 50.0 µM 85.9%

O=[N+]([O-])c1ccc2c(c1)/C(=N\O)c1cc(Br)ccc1-2
inactive: [1]; [7] 14% | [1]; [8] 39% | [2]; [7] 5% | [2]; [8] 24% | [3]; [7] 13% | [3]; [8] 33% | [3]; at 50.0 µM 67.2% | [4]; [7] -2% | [4]; [8] 14% | [4]; at 50.0 µM 35.4% | [5]; [7] -5% | [5]; [8] 3% | [5]; at 50.0 µM 13.7% | [6]; [7] 10% | [6]; [8] 29%
active: [1]; at 50.0 µM 91.4% | [2]; at 50.0 µM 71% | [6]; at 50.0 µM 96.8%

C1=C(C2=CCCc3ccccc32)c2ccccc2CC1
inactive: [1]; [7] -1% | [1]; [8] 36% | [1]; at 50.0 µM 30.4% | [2]; [7] -5% | [2]; [8] 27% | [2]; at 50.0 µM 34.5% | [3]; [7] -3% | [3]; [8] 50% | [3]; at 50.0 µM 31.9% | [4]; [7] -4% | [4]; [8] 59% | [4]; at 50.0 µM -45.8% | [5]; [7] -2% | [5]; [8] 34% | [5]; at 50.0 µM 5.5% | [6]; [7] -1% | [6]; [8] 43%
active: [6]; at 50.0 µM 74.9%
